For some assays here: Potency and affinity values are given separately. Calls of active or inactive are those of the source.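 How the source made its calls, unless noted: active means compound raising the membrane signal above positive-control mean plus 3 SD in both repeats, and a primary screen hit; inactive means the rest.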
Legend:
[1] = test system: TRPC4 beta (transient receptor potential cation channel C4), mouse; assay: activators of mouse TRPC4 channel, confirmation, cell-based, Fluo4 calcium, HEK293 TRPC4beta/mu-opioid, duplicates, 10 µM (AID 2426;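 active means fluorescence ratio normalized to control raised more than 50% in primary screen plus both repeat runs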;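 further: percent rise of integrated ratio over buffer wells lacking compound which define 0%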); settings: Fluo4 calcium fluorescence, at 10 µM; stronger effect = higher value
[2] = test system: transient receptor potential cation channel C4 beta (TRPC4), mouse; assay: activators of mouse TRPC4 channel, confirmation, cell-based, second round, Fluo4, HEK293 TRPC4beta/mu-opioid, 1 µM (AID 2461;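 active means primary screen active and over 50% activation in each of two duplicate runs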;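 on activation: 0% = wells without test compound as baseline of integrated fluorescence ratio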); settings: Fluo4 calcium fluorescence, at 1 µM; stronger effect = higher value
[3] = test system: TRPC4 (transient receptor potential cation channel C4 beta), mouse; assay: positive allosteric modulators of mouse TRPC4, confirmation, cell-based, second round, Fluo-4, HEK293 TRPC4beta/mu-opioid, 1 µM (AID 2554;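 active means primary screen hit whose fluorescence ratio, in both repeats, exceeds the weak agonist control mean by 3 SD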); settings: DAMGO EC20, Fluo-4 calcium flux, at 1 µM; stronger effect = higher value
[4] = test system: TRPC4 beta (transient receptor potential cation channel C4), mouse; assay: positive allosteric modulators of mouse TRPC4, confirmation, cell-based, Fluo-4, HEK293 TRPC4beta/mu-opioid (AID 2555;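 active means primary screen hit whose calcium fluorescence ratio, in both repeats, exceeds the weak agonist control mean by 3 SD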); settings: DAMGO EC20, Fluo-4 calcium flux, at 10 µM; stronger effect = higher value
[5] = biological target: Short transient receptor potential channel 4 (Mus musculus) (UniProt Q9QUQ5); assay: inhibitors of mouse TRPC4 channel, confirmation, cell-based, Fluo4, HEK293 TRPC4beta/mu-opioid (AID 2636;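 active means calcium signal cut by more than 3 SD below the full-agonist control yet still positive, in both repeats and the earlier primary screen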); settings: DAMGO, Fluo4 calcium flux, at 10 µM; stronger effect = higher value
Sequence of Short transient receptor potential channel 4 (Mus musculus) (Q9QUQ5 whole entry, looked up): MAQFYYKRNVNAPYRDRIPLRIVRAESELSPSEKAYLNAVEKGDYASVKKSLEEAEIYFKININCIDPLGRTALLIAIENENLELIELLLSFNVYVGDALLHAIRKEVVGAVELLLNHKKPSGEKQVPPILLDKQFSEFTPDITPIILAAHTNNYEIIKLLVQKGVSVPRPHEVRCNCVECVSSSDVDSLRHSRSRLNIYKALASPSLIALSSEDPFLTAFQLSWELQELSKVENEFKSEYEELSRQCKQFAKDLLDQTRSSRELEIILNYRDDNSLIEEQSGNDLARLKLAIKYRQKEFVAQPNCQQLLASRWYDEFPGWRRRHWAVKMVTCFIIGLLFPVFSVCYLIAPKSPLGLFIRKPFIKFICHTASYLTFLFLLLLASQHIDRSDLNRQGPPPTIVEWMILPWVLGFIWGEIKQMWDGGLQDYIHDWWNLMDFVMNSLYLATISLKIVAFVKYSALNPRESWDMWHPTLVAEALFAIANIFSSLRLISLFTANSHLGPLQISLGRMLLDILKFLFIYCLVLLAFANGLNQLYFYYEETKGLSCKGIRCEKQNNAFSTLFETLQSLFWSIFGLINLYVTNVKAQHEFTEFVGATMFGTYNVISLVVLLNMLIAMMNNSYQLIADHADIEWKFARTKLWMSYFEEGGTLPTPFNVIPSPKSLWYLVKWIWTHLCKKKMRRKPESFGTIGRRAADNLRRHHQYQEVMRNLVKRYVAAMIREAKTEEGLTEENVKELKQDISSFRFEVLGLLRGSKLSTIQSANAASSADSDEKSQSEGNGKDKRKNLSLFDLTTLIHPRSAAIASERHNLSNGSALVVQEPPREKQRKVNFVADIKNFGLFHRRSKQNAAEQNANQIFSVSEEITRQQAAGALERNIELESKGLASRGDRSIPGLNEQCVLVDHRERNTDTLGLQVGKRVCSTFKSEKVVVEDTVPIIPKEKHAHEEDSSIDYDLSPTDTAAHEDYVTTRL

[6] = biological target: Short transient receptor potential channel 4 (Mus musculus) (UniProt Q9QUQ5); assay: inhibitors of mouse TRPC4 channel, confirmation, cell-based, second round, Fluo4, HEK293 TRPC4beta/mu-opioid, 1 µM (AID 2637;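 active means calcium signal ratio cut to more than 3 SD under the fully stimulated control mean yet still positive, in both repeats and the primary screen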;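 on inhibition: percent of integrated ratio relative to wells lacking test compound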); settings: Fluo4 calcium flux, DAMGO, at 1 µM; stronger effect = higher value
[7] = biological target: Short transient receptor potential channel 4 (Mus musculus) (UniProt Q9QUQ5); assay: TRPC4 positive allosteric modulators, dose response, cell-based, HEK293 TRPC4/mu-opioid, Fluo-4 calcium, EC20 DAMGO (AID 434941;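 active means earlier screen potentiator hit that boosts the TRPC4 ion channel at some dose, with a dose response; inactive means no potentiation, no dose response, or not a prior hit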;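 further: calcium entry triggered by an EC20 dose of DAMGO at the co-expressed mu-opioid receptor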)
[8] = biological target: Short transient receptor potential channel 4 (Mus musculus) (UniProt Q9QUQ5); assay: mouse TRPC4 channel inhibitors, dose response, cell-based, HEK293 TRPC4/mu-opioid, Fluo-4 calcium (AID 434942;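 active means primary screen inhibitor hit that blocks the TRPC4 channel at some tested dose, yielding a dose curve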)
[9] = biological target: Short transient receptor potential channel 6 (Mus musculus) (UniProt Q61143); assay: inhibition of mouse TRPC6 channel, confirmation, selectivity assay for TRPC4 inhibitor project, cell-based, HEK293, membrane potential dye, duplicate (AID 434948;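 active means active in primary screen and both duplicates, each dropping signal beyond three positive-control SD with fluorescence still positive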); settings: HEK293 TRPC6, membrane potential dye fluorescence, at 10 µM; inhibition: stronger effect = higher value, stimulated with maximal-effect acetylcholine unless noted; outcome: stimulated with maximal-effect acetylcholine unless noted
Sequence of Short transient receptor potential channel 6 (Mus musculus) (Q61143 whole entry, looked up): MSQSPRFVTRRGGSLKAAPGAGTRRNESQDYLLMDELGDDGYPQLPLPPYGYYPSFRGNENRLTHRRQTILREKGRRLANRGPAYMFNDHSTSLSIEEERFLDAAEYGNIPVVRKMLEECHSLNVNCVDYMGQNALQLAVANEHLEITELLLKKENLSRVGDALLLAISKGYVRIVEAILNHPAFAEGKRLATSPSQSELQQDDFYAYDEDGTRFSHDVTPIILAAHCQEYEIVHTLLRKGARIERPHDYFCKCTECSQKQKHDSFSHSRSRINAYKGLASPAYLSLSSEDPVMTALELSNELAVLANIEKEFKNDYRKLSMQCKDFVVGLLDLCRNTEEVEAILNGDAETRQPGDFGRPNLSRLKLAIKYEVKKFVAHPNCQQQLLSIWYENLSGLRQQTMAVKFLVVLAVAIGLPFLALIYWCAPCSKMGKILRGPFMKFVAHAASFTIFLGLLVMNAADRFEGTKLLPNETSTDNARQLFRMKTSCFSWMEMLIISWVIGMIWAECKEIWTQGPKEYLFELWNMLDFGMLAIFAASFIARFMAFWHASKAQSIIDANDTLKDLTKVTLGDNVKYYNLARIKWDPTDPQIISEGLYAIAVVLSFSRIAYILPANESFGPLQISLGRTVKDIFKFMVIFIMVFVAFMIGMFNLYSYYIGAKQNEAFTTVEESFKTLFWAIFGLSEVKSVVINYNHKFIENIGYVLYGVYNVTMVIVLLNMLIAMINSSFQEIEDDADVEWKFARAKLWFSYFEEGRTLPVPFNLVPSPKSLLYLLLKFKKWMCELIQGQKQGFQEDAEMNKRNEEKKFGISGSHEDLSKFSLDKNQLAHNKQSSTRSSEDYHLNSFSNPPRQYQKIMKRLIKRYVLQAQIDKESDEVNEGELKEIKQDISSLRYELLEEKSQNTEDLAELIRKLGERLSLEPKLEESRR

[10] = biological target: Short transient receptor potential channel 6 (Mus musculus) (UniProt Q61143); assay: activation of mouse TRPC6 channel, confirmation, selectivity assay for TRPC4 activator project, cell-based, HEK293, membrane potential dye, duplicate (AID 434950;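 active means membrane potential signal rise above negative control mean plus 3 SD in both duplicates, also active in the earlier TRPC4 screen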;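 on activation: 0% = buffer only wells and 100% = acetylcholine maximal-effect wells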); settings: HEK293 TRPC6, membrane potential fluorescence, at 10 µM; stronger effect = higher value
[11] = biological target: Short transient receptor potential channel 6 (Mus musculus) (UniProt Q61143); assay: TRPC6 potentiation by TRPC4 potentiator hits, confirmation, selectivity assay for TRPC4 potentiator project, HEK293 cells, membrane potential dye, duplicate (AID 434952); settings: HEK293 TRPC6, membrane potential dye fluorescence, at 10 µM; maximal acetylcholine added after compound unless noted
[12] = biological target: Short transient receptor potential channel 4 (Mus musculus) (UniProt Q9QUQ5); assay: calcium flux activators in TRPC4/5HT1a cells, counter-screen for TRPC4 activator project, cell-based, second counter screen, HEK293 TRPC4/5HT1a, Fluo-4 (AID 434977;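 active means calcium signal rise above buffer-control mean plus 5 SD in both duplicates, and also a hit in the primary screen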;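 on activation: plate controls were assay buffer for no effect and maximal serotonin response for full effect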); settings: Fluo-4 calcium flux, at 10 µM; stronger effect = higher value
[13] = calcium flux inhibitors in TRPC4/5HT1a cells, confirmation, counter-screen for TRPC4 inhibitor project, cell-based, second counter screen, HEK293 TRPC4/5HT1a, Fluo-4 (AID 434978;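 active means primary screen active whose calcium signal fell more than 3 SD beyond the full-serotonin control mean in both duplicate plates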;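 further: serotonin given first at submaximal then at maximal dose after compound preincubation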); settings: Fluo-4 calcium flux, at 10 µM; inhibition: stronger effect = higher value, serotonin added to trigger calcium flux unless noted; outcome: serotonin added to trigger calcium flux unless noted
[14] = test system: TRPC4 (mouse), co-expressed with 5HT1a in HEK293; assay: calcium flux potentiators in TRPC4/5HT1a cells, confirmation, counter-screen for TRPC4 potentiator project, cell-based, second counter screen, HEK293 TRPC4/5HT1a, Fluo-4 (AID 434979;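 active means signal rise over 3 SD above mean of control wells given weak agonist, in both repeats and first screen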); settings: Fluo-4 calcium flux, at 10 µM; outcome: serotonin added at its EC20 dose unless noted; potentiation: stronger effect = higher value, serotonin added at its EC20 dose unless noted
[15] = calcium flux activation in mu-opioid HEK293 cells, confirmation, counter-screen for TRPC4 activator project, cell-based, HEK293 mu-opioid receptor line (AID 449723;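 active means hit in primary screen, with calcium signal over 5 SD above buffer well mean in both duplicates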;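 further: counter screen cells carry the mu-opioid receptor alone and lack TRPC4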); settings: Fluo-4 calcium fluorescence, at 10 µM; stronger effect = higher value
[16] = calcium flux enhancement in mu-opioid HEK293 cells, confirmation, counter-screen for TRPC4 allosteric potentiator project, cell-based, HEK293 mu-opioid receptor line (AID 449724;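 active means calcium signal rise more than 3 SD above the low-dose agonist control mean, in both duplicate plates and the primary screen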); settings: Fluo-4 calcium flux, at 10 µM; compound added before EC20 DAMGO stimulus unless noted
[17] = thallium flux activation in parental CHO cells, counter-screen for KCNQ1 potentiator project (AID 493006;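 active means duplicate-averaged activation above buffer control mean plus 5 SD of those controls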); settings: parental CHO-K1 cells, FluxOR thallium flux, at 10 µM; stronger effect = higher value
[18] = biological target: Potassium voltage-gated channel subfamily KQT member 1 (Homo sapiens) (UniProt P51787); assay: KCNQ1 potassium channel potentiators, confirmation, FluxOR thallium flux, CHO cells, duplicates (AID 493007;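 active means potentiation averaged over duplicate wells exceeding buffer-only control mean by more than 3 SD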;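 further: cells depolarized by a potassium plus thallium sulfate stimulus after compound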); settings: KCNQ1 cell line, FluxOR thallium flux fluorescence, at 10 µM; stronger effect = higher value, % of reference activator effect, buffer zero
Sequence of Potassium voltage-gated channel subfamily KQT member 1 (Homo sapiens) (P51787 whole entry, looked up): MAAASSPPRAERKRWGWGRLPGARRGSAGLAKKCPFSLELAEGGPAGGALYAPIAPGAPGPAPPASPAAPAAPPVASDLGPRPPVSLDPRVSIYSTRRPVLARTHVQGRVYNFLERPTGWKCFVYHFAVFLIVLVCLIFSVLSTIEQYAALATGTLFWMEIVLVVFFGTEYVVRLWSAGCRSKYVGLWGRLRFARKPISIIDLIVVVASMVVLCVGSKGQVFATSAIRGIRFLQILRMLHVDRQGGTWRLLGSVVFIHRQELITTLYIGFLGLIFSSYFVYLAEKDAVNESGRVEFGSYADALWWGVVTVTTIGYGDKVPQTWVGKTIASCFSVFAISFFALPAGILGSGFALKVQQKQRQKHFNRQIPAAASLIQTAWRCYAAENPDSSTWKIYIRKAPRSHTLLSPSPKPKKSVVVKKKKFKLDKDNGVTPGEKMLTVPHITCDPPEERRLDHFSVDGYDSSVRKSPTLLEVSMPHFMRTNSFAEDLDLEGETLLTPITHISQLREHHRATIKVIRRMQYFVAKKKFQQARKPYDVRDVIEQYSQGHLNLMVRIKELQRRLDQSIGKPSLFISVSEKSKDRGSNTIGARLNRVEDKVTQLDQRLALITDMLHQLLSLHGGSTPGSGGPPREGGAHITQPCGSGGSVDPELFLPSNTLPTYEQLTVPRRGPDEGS

[19] = biological target: Potassium voltage-gated channel subfamily KQT member 2 (Rattus norvegicus) (UniProt O88943); assay: rat KCNQ2 channel potentiation, selectivity assay for KCNQ1 potentiator project, KCNQ2-CHO-K1 cells (AID 493009;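 active means mean duplicate potentiation above the buffer control mean plus 5 SD of buffer wells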;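 further: assay conditions were tuned for KCNQ1 rather than KCNQ2 modulators; signal is max minus min fluorescence divided by baseline after thallium stimulus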); settings: FluxOR thallium flux fluorescence, at 10 µM; stronger effect = higher value, scaled: buffer 0, activator control 100
Sequence of Potassium voltage-gated channel subfamily KQT member 2 (Rattus norvegicus) (O88943 whole entry, looked up): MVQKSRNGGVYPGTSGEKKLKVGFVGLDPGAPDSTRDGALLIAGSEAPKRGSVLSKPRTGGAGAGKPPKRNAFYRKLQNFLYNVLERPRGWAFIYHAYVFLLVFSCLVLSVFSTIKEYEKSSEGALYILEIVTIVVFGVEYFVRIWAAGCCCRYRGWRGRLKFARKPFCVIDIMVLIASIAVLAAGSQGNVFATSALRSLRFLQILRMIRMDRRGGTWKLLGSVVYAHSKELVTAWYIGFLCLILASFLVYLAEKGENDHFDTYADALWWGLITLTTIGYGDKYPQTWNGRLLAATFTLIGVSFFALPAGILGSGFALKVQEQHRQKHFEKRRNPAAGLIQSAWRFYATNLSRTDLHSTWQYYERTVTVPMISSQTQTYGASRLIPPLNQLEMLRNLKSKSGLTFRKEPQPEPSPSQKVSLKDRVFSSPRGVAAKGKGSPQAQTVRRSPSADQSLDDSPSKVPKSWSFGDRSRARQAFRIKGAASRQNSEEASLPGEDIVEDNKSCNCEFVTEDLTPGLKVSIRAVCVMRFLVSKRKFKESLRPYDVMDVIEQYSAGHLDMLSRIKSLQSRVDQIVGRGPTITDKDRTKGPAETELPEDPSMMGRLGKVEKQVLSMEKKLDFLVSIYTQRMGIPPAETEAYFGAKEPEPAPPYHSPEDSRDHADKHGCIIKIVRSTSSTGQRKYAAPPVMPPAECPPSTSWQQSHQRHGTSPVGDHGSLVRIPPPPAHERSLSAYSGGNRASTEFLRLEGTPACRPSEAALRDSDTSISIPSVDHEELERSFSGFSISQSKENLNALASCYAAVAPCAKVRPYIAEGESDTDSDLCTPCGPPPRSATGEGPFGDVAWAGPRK

[20] = biological target: Potassium voltage-gated channel subfamily KQT member 1 (Homo sapiens) (UniProt P51787); assay: KCNQ1 channel current potentiators, confirmation, orthogonal assay for KCNQ1 potentiator project, IonWorks patch clamp, KCNQ1-CHO cells (AID 493184;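 active means current rise at least 3 SD above the untreated control mean in each of two repeat wells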); settings: automated patch clamp current, at 10 µM

COc1ccc(CNCCc2c[nH]c3ccccc23)cc1OC
active: activation [1] 110% | activation [10] 28%
inactive: outcome [2] | outcome [3] | outcome [4] | outcome [5] | outcome [6] | outcome [7] | outcome [8] | outcome [9] | outcome [11] | outcome [12] | outcome [13] | outcome [14] | outcome [15] | outcome [16]

Nc1cc(N2CCNCC2)ccc1[N+](=O)[O-]
inactive: outcome [3] | outcome [4] | outcome [5] | outcome [6] | outcome [8] | outcome [9] | outcome [10] | outcome [11] | outcome [13] | outcome [15] | outcome [16]
active: activation [1] 199% | activation [2] 84% | activation [12] 10.7% | potentiation [14] 38.4%

CCN1CCN(Cc2cc(Br)cc(Br)c2O)CC1
inactive: outcome [3] | outcome [4] | outcome [5] | outcome [6] | outcome [7] | outcome [8] | outcome [9] | outcome [11] | outcome [13] | outcome [14] | outcome [15] | outcome [16]
active: activation [1] 221% | activation [2] 133% | activation [10] 38.5% | activation [12] 70.3%

O=[N+]([O-])c1cc2c(cc1CNCCc1ccc3c(c1)OCO3)OCO2
active: activation [1] 62% | inhibition [5] 91% | inhibition [6] 39%
inactive: outcome [2] | outcome [3] | outcome [4] | outcome [7] | outcome [9] inactive [setting not given] | outcome [10] | outcome [11] inactive [setting not given] | outcome [12] | outcome [13] inactive [setting not given] | outcome [14] inactive [setting not given] | outcome [15] | outcome [16] inactive [setting not given]

CNC(=O)NC(O)C(Cl)(Cl)Cl (centres undefined)
inactive: outcome [17] | outcome [18] | outcome [19] | outcome [20]

CN(C)C1(CNC(=O)Nc2ccc(Cl)c(Cl)c2)CCCCC1
inactive: outcome [3] | outcome [4] | outcome [5] | outcome [6] | outcome [7] | outcome [8] | outcome [9] | outcome [10] | outcome [11] | outcome [13] | outcome [14] | outcome [16]
active: activation [1] 229% | activation [2] 64% | activation [12] 29.4% | activation [15] 42.7%

N#CCCn1cc(C(=O)Nc2ccccc2Cl)c(-c2ccc(F)cc2)n1
inactive: outcome [17] | outcome [18] | outcome [20]
active: potentiation [19] 144%

COc1ccc(CNCCc2ccc3c(c2)OCO3)cc1Br
active: activation [1] 141% | activation [10] 47.5% | activation [12] 27.3%
inactive: outcome [2] | outcome [3] | outcome [4] | outcome [5] | outcome [6] | outcome [7] | outcome [8] | outcome [9] inactive [setting not given] | outcome [11] inactive [setting not given] | outcome [13] inactive [setting not given] | outcome [14] inactive [setting not given] | outcome [15] | outcome [16] inactive [setting not given]

Cc1ccc(C)c(NC(=S)NCCc2cnc[nH]2)c1
active: activation [1] 137% | activation [12] 69.3%
inactive: outcome [2] | outcome [3] | outcome [4] | outcome [5] | outcome [6] | outcome [7] | outcome [8] | outcome [9] | outcome [10] | outcome [11] | outcome [13] | outcome [14] | outcome [15] | outcome [16]

NC(N)=N/N=C/c1ccc(N(c2ccccc2)c2ccccc2)cc1
active: activation [1] 60% | activation [12] 48.2% | activation [15] 20.3%
inactive: outcome [2] | outcome [3] | outcome [4] | outcome [5] | outcome [6] | outcome [7] | outcome [8] | outcome [9] | outcome [10] | outcome [11] | outcome [13] | outcome [14] | outcome [16]

Source: PubChem BioAssay
